According to PubChem BioAssay (EPA / NIEHS):
Results filed as inconclusive are left out. Where a structure was tested more than once in an assay, its records may differ in their call. Calls of active or inactive are those of the source. The calls were made as follows, unless noted: active = hit-call score of the fitted dose curve at least 0.9, where 1 is the maximum; inconclusive = response in the unintended direction; inactive = score below 0.9.

What was measured:
[1] = biological target: Estrogen receptor beta (Homo sapiens) (UniProt Q92731); assay: OT_ER_ERbERb_1440: Odyssey Thera (OT) 24-hour HEK293T Protein-Complementation Assay for Estrogen Receptor-beta/-beta Homodimer (AID 2283380);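 also: fluorescence gain from ER beta LBD homodimer complementation read by laser scanning cytometry; scored as signal increase over DMSO baseline for both agonists and antagonists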
Chain of Estrogen receptor beta (Homo sapiens) (Q92731 whole entry, looked up, the tested form may be a part): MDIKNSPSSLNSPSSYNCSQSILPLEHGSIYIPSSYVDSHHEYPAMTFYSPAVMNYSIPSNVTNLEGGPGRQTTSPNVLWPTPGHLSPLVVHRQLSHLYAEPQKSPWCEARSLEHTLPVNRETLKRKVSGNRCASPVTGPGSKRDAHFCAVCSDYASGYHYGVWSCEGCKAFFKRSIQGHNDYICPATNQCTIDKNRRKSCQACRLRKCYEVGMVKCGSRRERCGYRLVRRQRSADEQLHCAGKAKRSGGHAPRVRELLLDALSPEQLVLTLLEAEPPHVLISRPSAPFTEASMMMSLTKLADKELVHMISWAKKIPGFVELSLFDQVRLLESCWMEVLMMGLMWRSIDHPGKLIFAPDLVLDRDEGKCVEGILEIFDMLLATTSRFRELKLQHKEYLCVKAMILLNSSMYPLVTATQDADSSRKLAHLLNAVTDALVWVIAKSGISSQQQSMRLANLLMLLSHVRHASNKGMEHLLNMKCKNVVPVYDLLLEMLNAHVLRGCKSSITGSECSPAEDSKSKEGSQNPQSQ
Procedure, shortened: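 Fluorescence increase, nuclear for agonists or whole-cell for antagonists, relative to DMSO vehicle, quantified by laser scanning cytometer after fixation and Draq5 staining. Readout from 24 h treatment of HEK293T cells carrying complementation-paired ER beta LBD (aa 310-547).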

[2] = biological target: Estrogen receptor (Homo sapiens) (UniProt P03372); assay: OT_ERa_GFPERaERE_0480: Odyssey Thera (OT) 8-hour HeLa Transcription Induction Assay for Estrogen Receptor (AID 2283381; active = hit-call score of the fitted dose curve at least 0.9, where 1 is the maximum; inactive = score below 0.9)
Chain of Estrogen receptor (Homo sapiens) (P03372 whole entry, looked up): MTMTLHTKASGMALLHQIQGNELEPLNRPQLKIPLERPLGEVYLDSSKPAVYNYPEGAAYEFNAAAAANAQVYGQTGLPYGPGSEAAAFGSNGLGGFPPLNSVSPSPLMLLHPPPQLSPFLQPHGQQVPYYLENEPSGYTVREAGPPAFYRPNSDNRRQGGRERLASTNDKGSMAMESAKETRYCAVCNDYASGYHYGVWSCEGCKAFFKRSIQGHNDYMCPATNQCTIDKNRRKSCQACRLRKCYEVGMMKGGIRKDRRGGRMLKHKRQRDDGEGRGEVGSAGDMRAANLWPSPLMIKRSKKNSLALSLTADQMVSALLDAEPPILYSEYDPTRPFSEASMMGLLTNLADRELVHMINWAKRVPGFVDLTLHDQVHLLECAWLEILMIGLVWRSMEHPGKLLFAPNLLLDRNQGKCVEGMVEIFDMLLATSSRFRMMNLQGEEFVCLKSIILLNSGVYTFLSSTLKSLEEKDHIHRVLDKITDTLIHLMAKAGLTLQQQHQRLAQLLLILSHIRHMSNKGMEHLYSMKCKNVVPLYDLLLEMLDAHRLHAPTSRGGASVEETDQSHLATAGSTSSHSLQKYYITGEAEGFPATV
Procedure, shortened: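 An 8 h HeLa transcription-induction format with a GFP reporter under ERE control, read by fluorescence microscopy; single endpoint fitted positively with DMSO as baseline.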

[3] = biological target: Estrogen receptor (Homo sapiens) (UniProt P03372); assay: OT_ERa_GFPERaERE_0120: Odyssey Thera (OT) 2-hour HeLa Transcription Induction Assay for Estrogen Receptor (AID 2283382)
Procedure, shortened: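 Two-hour compound treatment of HeLa cells preceded microscopy imaging of an inducible fluorescent reporter. Image-based quantification gave one endpoint, analysed for signal increase relative to DMSO controls.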

[4] = biological target: Bile acid receptor (Homo sapiens) (UniProt Q96RI1); assay: OT_FXR_FXRSRC1_1440: Odyssey Thera (OT) 24-hour HEK293T Protein-Complementation Assay for Farnesoid X receptor/SRC-1 Co-activator (AID 2283384)
Chain of Bile acid receptor (Homo sapiens) (Q96RI1 whole entry, looked up): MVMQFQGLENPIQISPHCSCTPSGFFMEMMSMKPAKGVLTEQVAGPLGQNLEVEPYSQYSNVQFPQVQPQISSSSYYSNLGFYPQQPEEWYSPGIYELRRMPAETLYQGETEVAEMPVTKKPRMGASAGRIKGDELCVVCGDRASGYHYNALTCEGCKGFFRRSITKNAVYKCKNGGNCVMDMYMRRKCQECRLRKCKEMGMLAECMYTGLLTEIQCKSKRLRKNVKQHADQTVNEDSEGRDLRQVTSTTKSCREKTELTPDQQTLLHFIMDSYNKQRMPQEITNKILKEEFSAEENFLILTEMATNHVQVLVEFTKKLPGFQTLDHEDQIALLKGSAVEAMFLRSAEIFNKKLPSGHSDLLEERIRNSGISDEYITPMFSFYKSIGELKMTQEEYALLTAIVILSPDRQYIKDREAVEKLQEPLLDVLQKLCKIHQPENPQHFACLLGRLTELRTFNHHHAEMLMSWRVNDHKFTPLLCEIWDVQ
Procedure, shortened: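 Single endpoint, analysed for increased fluorescence against DMSO controls. HEK293T cells carrying FXR and SRC-1 linked to complementary reporter halves were exposed to chemicals for 24 h before reading.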

[5] = biological target: Retinoic acid receptor RXR-alpha (Homo sapiens) (UniProt P19793); assay: OT_NURR1_NURR1RXRa_0480: Odyssey Thera (OT) 8-hour HEK293T Protein Complementation Assay for Nurr1/retinoid X receptor (RXR) (AID 2283385)
Chain of Retinoic acid receptor RXR-alpha (Homo sapiens) (P19793 whole entry, looked up, the tested form may be a part): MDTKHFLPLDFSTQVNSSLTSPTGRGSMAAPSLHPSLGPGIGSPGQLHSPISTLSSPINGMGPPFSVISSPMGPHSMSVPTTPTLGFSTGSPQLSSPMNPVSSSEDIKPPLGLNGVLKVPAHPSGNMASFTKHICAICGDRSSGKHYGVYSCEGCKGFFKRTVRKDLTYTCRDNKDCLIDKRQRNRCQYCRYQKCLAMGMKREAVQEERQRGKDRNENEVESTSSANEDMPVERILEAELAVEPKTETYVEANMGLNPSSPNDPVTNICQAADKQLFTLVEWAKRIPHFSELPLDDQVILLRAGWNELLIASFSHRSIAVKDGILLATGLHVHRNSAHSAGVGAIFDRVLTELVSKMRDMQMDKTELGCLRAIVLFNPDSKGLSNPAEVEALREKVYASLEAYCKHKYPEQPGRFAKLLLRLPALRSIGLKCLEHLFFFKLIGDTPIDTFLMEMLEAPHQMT
Procedure, shortened: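 Gain in fluorescent complementation signal over DMSO, measured 8 hours after chemical dosing of human kidney HEK293T cells, indicated enhanced Nurr1–RXRα association.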

[6] = biological target: Retinoic acid receptor RXR-alpha (Homo sapiens) (UniProt P19793); assay: OT_NURR1_NURR1RXRa_1440: Odyssey Thera (OT) 24-hour HEK293T Protein Complementation Assay for Nurr1/retinoid X receptor (RXR) (AID 2283386)
Procedure, shortened: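 Cell-based binding reporter: HEK293T cells, 24 h exposure, fluorescence-detected fragment complementation, DMSO as baseline.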

[7] = biological target: Peroxisome proliferator-activated receptor gamma (Homo sapiens) (UniProt P37231); assay: OT_PPARg_PPARgSRC1_0480: Odyssey Thera (OT) 8-hour Protein-Complementation Assay for Peroxisome Proliferator-activated Receptor Gamma / SRC-1 Co-activator (AID 2283387);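 also: nuclear to cytoplasmic split Venus YFP fluorescence ratio reporting PPARg SRC-1 interaction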
Chain of Peroxisome proliferator-activated receptor gamma (Homo sapiens) (P37231 whole entry, looked up, the tested form may be a part): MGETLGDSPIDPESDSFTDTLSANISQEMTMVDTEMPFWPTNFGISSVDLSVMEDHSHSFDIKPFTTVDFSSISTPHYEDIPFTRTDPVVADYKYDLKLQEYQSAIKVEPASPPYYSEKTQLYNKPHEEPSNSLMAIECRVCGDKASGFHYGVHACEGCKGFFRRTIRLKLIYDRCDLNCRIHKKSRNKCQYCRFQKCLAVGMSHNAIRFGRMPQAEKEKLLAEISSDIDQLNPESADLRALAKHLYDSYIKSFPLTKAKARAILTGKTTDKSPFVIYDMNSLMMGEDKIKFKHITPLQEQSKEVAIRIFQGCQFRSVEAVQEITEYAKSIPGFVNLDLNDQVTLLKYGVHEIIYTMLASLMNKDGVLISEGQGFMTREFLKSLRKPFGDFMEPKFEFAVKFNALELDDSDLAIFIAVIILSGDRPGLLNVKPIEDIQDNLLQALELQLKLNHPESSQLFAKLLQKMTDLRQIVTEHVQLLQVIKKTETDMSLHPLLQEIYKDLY
Procedure, shortened: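 Read-out: 488 nm N/C fluorescence ratio from complemented Venus YFP fragments, ≥350 cells per image, gain-of-signal fitted against DMSO baseline. Fusions of PPARg/SRC-1 with IFP1/IFP2 expressed transiently in HEK293T; compounds applied 8 h.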

[8] = biological target: Peroxisome proliferator-activated receptor gamma (Homo sapiens) (UniProt P37231); assay: OT_PPARg_PPARgSRC1_1440: Odyssey Thera (OT) 24-hour Protein-Complementation Assay for Peroxisome Proliferator-activated Receptor Gamma/ SRC-1 Co-activator (AID 2283388);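 also: nuclear to cytoplasmic ratio of reconstituted Venus YFP fluorescence in fixed imaged cells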
Procedure, shortened: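 Protein-fragment complementation between PPARg and coactivator SRC-1 was measured by fluorescence imaging in transiently transfected HEK293T cells after 24 h treatment. Signal was quantified as N/C ratio in the 488 nm channel, with DMSO as negative control.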

[9] = read-out: Tumor necrosis factor receptor superfamily member 6 (Homo sapiens) (UniProt P25445); assay: LTEA_HepaRG_FAS: Life Technologies and Expression Analysis (LTEA) Assay for Fas cell surface death receptor (FAS) using HepaRG (AID 2283447; active = hit-call score of the fitted dose curve at least 0.9, where 1 is the maximum; inactive = score below 0.9); details: mRNA level, 48 h; actives raise or lower the signal
Procedure, shortened: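 FAS transcript level was measured by TaqMan qRT-PCR against three housekeeping genes after 48 h chemical exposure. Cells were HepaRG, 0.5% DMSO vehicle, with a top concentration of 100 uM and half-log dilutions over eight points, in duplicate.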

[10] = CEETOX_H295R_11DCORT: CeeTox H295R High-throughput Steroidogenesis Assay for 11-Deoxycortisol (11DCORT) (AID 2283432; active = hit-call score of the fitted dose curve at least 0.9, where 1 is the maximum; inactive = score below 0.9;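 as to AC50: 11-deoxycortisol secreted into the medium measured by LC-MS/MS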); details: actives raise or lower the signal
Procedure, shortened: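 H295R cells; 10 uM forskolin prestim 48 h; compound in 0.1% DMSO 48 h; media extracted with MTBE; 11-deoxycortisol by LC-MS/MS, 7-point standard curve; gain/loss vs DMSO baseline; viability by MTT in same wells.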

[11] = CEETOX_H295R_OHPREG: CeeTox H295R High-throughput Steroidogenesis Assay for OH-Pregnenolone (OHPREG) (AID 2283434; active = hit-call score of the fitted dose curve at least 0.9, where 1 is the maximum; inactive = score below 0.9); details: actives raise or lower the signal
Procedure, shortened: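 Secreted 17alpha-hydroxypregnenolone measured by HPLC-MS/MS after liquid-liquid extraction. Human adrenal H295R cells received 48 h forskolin (10 uM) stimulation before 48 h chemical exposure at 0.1% final DMSO; MTT viability in same wells; bidirectional fit against DMSO.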

[12] = CEETOX_H295R_OHPROG: CeeTox H295R High-throughput Steroidogenesis Assay for OH-Progesterone (OHPROG) (AID 2283435; active = hit-call score of the fitted dose curve at least 0.9, where 1 is the maximum; inactive = score below 0.9;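 as to AC50: 17alpha-hydroxyprogesterone secreted into medium measured by HPLC-MS/MS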); details: actives raise or lower the signal
Procedure, shortened: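 Human adrenocortical H295R cells, passage 10 or lower, were treated with chemical for 48 h after forskolin priming, and hormone output in the medium was quantified by LC-MS/MS.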

[13] = CEETOX_H295R_CORTIC: CeeTox H295R High-throughput Steroidogenesis Assay for Corticosterone (CORTIC) (AID 2283437; active = hit-call score of the fitted dose curve at least 0.9, where 1 is the maximum; inactive = score below 0.9); details: actives raise or lower the signal
Procedure, shortened: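 Medium corticosterone was quantified by tandem mass spectrometry following 48 hours of chemical exposure (0.1% DMSO) in human H295R cells previously stimulated 48 hours with 10 uM forskolin. Viability checked by MTT; chemicals diluted and retested when viability fell below 70%.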

[14] = CEETOX_H295R_CORTISOL: CeeTox H295R High-throughput Steroidogenesis Assay for Cortisol (AID 2283438; active = hit-call score of the fitted dose curve at least 0.9, where 1 is the maximum; inactive = score below 0.9;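 also: cortisol secreted into medium quantified by LC-MS/MS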); details: actives raise or lower the signal
Procedure, shortened: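 Steroidogenesis in H295R, per modified OECD 456: 48 h forskolin (10 uM), then 48 h exposure, 0.1% DMSO. Cortisol by extraction and tandem MS; viability by MTT (570/650 nm); cytotoxic chemicals diluted and re-tested.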

[15] = CEETOX_H295R_DOC: CeeTox H295R High-throughput Steroidogenesis Assay for DOC (AID 2283439; active = hit-call score of the fitted dose curve at least 0.9, where 1 is the maximum; inactive = score below 0.9); details: actives raise or lower the signal
Procedure, shortened: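 H295R, fsk 10 uM ×48 h pre, cmpd ×48 h (0.1% DMSO). Media → MTBE extr. → LC-MS/MS, DOC. Bidirectional fit vs DMSO; MTT viability same wells, re-test diluted if <70%.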

[16] = CEETOX_H295R_ESTRADIOL: CeeTox H295R High-throughput Steroidogenesis Assay for Estradiol (AID 2283440; active = hit-call score of the fitted dose curve at least 0.9, where 1 is the maximum; inactive = score below 0.9;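 also: estradiol secreted into medium quantified by LC-MS/MS after dansyl derivatisation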); details: actives raise or lower the signal
Procedure, shortened: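 Estradiol secreted into the medium was measured by tandem mass spectrometry after liquid-liquid extraction and dansylation. Human H295R cells had been forskolin-primed (10 uM, 48 h) before a 48 h chemical exposure with 0.1% DMSO.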

[17] = CEETOX_H295R_ESTRONE: CeeTox H295R High-throughput Steroidogenesis Assay for Estrone (AID 2283441; active = hit-call score of the fitted dose curve at least 0.9, where 1 is the maximum; inactive = score below 0.9;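 also: estrone secreted into medium measured by LC-MS/MS after dansyl derivatization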); details: actives raise or lower the signal
Procedure, shortened: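 Forskolin-stimulated H295R cells are treated 48 h with chemical, and estrone in the medium is measured by LC-MS/MS. Activity is fitted in both directions relative to DMSO controls, with chemicals diluted until MTT viability reaches at least 70%.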

[18] = CEETOX_H295R_PROG: CeeTox H295R High-throughput Steroidogenesis Assay for Progesterone (PROG) (AID 2283442; active = hit-call score of the fitted dose curve at least 0.9, where 1 is the maximum; inactive = score below 0.9;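 as to AC50: human H295R adrenal cells primed with 10 µM forskolin before dosing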); details: actives raise or lower the signal
Procedure, shortened: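 Steps: seed H295R cells and let them adhere overnight; prime 48 h with 10 uM forskolin; dose with compound in DMSO at 0.1% final for 48 h; extract medium steroids with MTBE; measure progesterone by LC-MS/MS. MTT viability was run in the same wells.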

Measured: AC50

N#C[C@@H]1CC(F)(F)CN1C(=O)CNC1CC2CCC(C1)N2c1ncccn1 (some centres not stated)
inactive: [1] | [2] | [3] | [4] | [5] | [6] | [7] | [8] | [9]

COCC(C)OCC(C)O (configuration not stated)
inactive: [1] | [2] | [3] | [4] | [5] | [6] | [7] | [8] | [9]

Oc1cccc(O)c1
active: [1] 18 µM | [2] 52.9 µM
inactive: all other assays above

COc1ccc([N+](=O)[O-])cc1N
active: [10] 50 µM | [12] 6.07 µM | [13] 8.72 µM | [14] 44.6 µM | [15] 10.6 µM | [18] 14.2 µM
inactive: all other assays above

C[C@@H]1C[C@H]2[C@@H]3CCC4=CC(=O)C=C[C@]4(C)[C@@]3(F)[C@@H](O)C[C@]2(C)[C@@]1(O)C(=O)COP(=O)(O)O
not listed: [4]
inactive: all other assays above

NC(=O)N(O)[C@@H]1C=C[C@H](Oc2cccc(Oc3ccc(F)cc3)c2)C1
inactive: [2] | [3] | [5] | [6] | [7] | [8] | [10] | [11] | [12] | [13] | [15] | [18]
active: [1] 66.9 µM | [4] 12.8 µM | [5] 92.2 µM | [9] 67.2 µM
